Laboratory results taken from ChEMBL document CHEMBL3988442, “University of Dundee, Small-Polar-MMV Screening Library” (2021).
For some assays here: Measured potencies and affinities stand elsewhere.

Assays:
Design in all cases: scale not given: direction of the effect not stated beside the values
[1] = biological target: Protein translocase subunit SecA (Escherichia coli (strain K12)) (UniProt P10408); assay: Assay to Identify E. coli SecA ATPase Inhibitors; assay type: functional; conditions: 30 µM
Sequence of Protein translocase subunit SecA (Escherichia coli (strain K12)) (P10408 whole entry): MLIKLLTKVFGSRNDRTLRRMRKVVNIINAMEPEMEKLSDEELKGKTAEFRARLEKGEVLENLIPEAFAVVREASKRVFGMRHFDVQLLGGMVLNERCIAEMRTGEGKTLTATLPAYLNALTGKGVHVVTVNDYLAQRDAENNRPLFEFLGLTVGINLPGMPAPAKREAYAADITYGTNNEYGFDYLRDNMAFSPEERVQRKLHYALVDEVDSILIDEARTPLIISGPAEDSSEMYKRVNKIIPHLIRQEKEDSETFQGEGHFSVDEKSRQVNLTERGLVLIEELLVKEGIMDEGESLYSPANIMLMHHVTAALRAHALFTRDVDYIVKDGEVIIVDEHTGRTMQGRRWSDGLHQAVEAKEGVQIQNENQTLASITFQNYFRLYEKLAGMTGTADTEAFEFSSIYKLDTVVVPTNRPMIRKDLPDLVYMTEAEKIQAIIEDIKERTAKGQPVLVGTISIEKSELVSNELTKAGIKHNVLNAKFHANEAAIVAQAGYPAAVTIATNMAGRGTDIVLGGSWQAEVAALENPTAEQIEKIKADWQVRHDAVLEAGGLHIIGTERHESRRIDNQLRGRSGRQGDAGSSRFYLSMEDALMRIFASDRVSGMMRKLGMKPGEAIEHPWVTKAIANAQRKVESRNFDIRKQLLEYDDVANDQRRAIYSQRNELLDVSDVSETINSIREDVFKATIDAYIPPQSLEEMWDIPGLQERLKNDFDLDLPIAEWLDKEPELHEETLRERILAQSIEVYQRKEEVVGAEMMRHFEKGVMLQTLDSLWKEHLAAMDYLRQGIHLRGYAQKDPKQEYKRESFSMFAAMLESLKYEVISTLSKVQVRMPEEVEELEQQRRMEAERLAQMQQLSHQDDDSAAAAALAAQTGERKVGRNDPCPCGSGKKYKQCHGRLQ

[2] = biological target: T1, Ubiquitin-activating enzyme e1, putative (Leishmania donovani (strain BPK282A1)) (UniProt E9BSI1); assay: Leishmania donovani Ubiquitin Activating Enzyme (LdE1); assay type: functional; conditions: 30 µM
T1 sequence (whole entry): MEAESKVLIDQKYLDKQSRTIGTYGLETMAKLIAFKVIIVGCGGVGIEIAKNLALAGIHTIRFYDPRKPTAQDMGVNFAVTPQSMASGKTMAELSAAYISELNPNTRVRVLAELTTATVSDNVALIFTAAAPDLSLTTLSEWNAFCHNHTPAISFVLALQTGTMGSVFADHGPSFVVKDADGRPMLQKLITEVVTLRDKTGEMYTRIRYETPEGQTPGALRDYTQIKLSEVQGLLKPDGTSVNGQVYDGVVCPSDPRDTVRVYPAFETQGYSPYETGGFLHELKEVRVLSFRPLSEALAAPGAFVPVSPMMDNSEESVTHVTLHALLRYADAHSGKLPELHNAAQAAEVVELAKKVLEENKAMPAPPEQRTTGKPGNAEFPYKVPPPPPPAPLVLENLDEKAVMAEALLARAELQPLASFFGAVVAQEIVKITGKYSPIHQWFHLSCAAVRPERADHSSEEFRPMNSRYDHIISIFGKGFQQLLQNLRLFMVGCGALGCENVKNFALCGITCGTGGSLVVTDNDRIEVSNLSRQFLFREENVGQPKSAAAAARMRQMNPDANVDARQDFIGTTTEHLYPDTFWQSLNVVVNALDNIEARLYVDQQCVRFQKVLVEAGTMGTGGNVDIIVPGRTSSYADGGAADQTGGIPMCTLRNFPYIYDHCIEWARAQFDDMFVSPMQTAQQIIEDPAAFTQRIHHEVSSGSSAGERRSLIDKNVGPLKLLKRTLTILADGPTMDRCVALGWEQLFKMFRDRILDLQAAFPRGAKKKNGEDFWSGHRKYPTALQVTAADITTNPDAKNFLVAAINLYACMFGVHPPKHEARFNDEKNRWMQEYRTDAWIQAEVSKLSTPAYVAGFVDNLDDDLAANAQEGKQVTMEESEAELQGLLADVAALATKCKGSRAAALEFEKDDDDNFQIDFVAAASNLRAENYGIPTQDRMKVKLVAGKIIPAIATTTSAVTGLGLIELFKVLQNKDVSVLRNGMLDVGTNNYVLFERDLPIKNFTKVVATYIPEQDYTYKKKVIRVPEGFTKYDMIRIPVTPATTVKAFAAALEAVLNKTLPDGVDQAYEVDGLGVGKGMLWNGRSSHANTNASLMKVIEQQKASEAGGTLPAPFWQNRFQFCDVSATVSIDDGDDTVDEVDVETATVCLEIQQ

[3] = biological target: AMP-activated protein kinase, AMPK (Homo sapiens) (UniProt P54646+O43741+P54619+Q9UGJ0+Q9Y478+Q13131+Q9UGI9); assay: AMP-dependent Kinase enzyme assay. An in vitro enzyme assay that detects ADP turnover that is directly proportional to AMPK activity. This uses naive AMPK that is activated during the assay with MK-8722; assay type: functional; conditions: 30 µM
[4] = biological target: Sialic acid-binding Ig-like lectin 9 (Homo sapiens) (UniProt Q9Y336); assay: Hs-Siglec9 ALPHAscreen SOP 20170721; conditions: 10 µM
Sequence of Sialic acid-binding Ig-like lectin 9 (Homo sapiens) (Q9Y336 whole entry): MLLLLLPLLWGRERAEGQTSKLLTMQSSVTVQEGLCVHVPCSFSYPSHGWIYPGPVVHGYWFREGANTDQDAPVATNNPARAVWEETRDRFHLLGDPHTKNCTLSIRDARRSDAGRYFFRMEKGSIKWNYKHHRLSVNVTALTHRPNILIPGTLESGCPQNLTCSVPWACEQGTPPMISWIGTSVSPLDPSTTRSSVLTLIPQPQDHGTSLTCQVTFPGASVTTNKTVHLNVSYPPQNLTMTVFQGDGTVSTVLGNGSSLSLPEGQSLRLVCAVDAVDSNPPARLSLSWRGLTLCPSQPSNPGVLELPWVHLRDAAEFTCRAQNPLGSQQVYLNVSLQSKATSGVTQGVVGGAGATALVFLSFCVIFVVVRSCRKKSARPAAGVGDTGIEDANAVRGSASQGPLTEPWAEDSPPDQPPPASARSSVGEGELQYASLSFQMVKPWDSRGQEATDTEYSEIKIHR

Trypanosoma cruzi = assay: Trypanosoma cruzi phosphomannomutase and mannose-1-phosphate guanylyltransferase assay; assay type: functional; conditions: 10 µM
[5] = biological target: T2, Arginase-2, mitochondrial (Homo sapiens) (UniProt P78540); assay: in vitro enzyme assay to detect the production of urea directly proportional to the activity of Arginase II; assay type: functional; conditions: 33.3 µM; further: in the data most compounds retested in dose-response had high values
T2 sequence (whole entry): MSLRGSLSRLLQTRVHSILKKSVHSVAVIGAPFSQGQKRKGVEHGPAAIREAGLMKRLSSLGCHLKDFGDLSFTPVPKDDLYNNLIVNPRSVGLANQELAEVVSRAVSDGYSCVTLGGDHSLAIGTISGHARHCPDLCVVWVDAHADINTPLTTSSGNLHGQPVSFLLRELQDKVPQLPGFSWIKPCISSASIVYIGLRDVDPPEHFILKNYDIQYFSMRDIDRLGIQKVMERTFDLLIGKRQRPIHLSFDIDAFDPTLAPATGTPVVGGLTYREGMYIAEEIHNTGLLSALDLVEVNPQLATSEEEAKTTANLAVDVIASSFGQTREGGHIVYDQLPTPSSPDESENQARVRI

[6] = biological target: T3, Proteasome subunit beta (Trypanosoma cruzi) (UniProt O96673); assay: Trypanosoma cruzi proteasome chymotrypsin-like activity (TcProtChymo) assay.; further: in the data most compounds retested in dose-response had high values; assay type: functional; conditions: 9.37 µM
T3 sequence (whole entry): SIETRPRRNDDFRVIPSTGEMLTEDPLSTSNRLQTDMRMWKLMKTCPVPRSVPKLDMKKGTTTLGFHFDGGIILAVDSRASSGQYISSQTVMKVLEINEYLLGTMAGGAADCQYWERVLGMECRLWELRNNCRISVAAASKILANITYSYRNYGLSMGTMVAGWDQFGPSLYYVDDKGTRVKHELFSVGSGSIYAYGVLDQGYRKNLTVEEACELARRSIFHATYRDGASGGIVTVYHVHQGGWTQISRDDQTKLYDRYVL

Homo sapiens = species on record: Homo sapiens; assay: To identify inhibition of the IFN signalling (Jak-Stat) pathway via expression of an eGFP reporter gene under the control of an IFN-stimulated response element (ISRE) containing MxA promoter.; assay type: functional; conditions: 30 µM
[7] = biological target: T4, Tyrosyl-tRNA synthetase, putative (Trypanosoma cruzi (strain CL Brener)) (UniProt Q4DSP6); assay: Trypanosoma cruzi tyrosyl tRNA synthetase (TcYRS) _High Tyrosine SOP; assay type: functional; conditions: 30 µM; further: in the data most compounds retested in dose-response had high values
T4 sequence (whole entry): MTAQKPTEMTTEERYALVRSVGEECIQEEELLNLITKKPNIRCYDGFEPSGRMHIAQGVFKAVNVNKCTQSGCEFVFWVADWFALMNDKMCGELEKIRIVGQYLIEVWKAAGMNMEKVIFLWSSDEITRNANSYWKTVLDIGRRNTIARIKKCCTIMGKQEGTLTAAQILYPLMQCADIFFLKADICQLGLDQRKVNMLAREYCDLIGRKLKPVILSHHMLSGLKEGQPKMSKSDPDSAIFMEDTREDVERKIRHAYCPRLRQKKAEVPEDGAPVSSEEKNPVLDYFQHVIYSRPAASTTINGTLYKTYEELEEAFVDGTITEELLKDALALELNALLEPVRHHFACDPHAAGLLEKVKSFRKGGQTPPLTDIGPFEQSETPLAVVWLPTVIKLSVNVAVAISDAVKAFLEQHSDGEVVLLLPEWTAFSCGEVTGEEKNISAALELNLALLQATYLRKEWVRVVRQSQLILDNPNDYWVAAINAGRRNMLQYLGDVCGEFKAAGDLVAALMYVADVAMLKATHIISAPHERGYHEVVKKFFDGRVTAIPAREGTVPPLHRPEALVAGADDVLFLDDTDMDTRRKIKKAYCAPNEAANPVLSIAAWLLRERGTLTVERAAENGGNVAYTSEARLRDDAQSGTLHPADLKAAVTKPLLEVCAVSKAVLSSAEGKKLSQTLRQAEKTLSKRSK

[8] = biological target: T4, Tyrosyl-tRNA synthetase, putative (Trypanosoma cruzi (strain CL Brener)); assay: Trypanosoma cruzi tyrosyl tRNA synthetase (TcYRS) SOP; assay type: functional; conditions: 30 µM
[9] = biological target: Chromo domain-containing protein 1 (Saccharomyces cerevisiae (strain ATCC 204508 / S288c) (Baker's yeast)) (UniProt P32657); assay: ScCHD-1 Enzyme Inhibition Assay; assay type: functional; conditions: 30 µM; further: in the data most compounds retested in dose-response had high values
Sequence of Chromo domain-containing protein 1 (Saccharomyces cerevisiae (strain ATCC 204508 / S288c) (Baker's yeast)) (P32657 whole entry, the tested form may be a part): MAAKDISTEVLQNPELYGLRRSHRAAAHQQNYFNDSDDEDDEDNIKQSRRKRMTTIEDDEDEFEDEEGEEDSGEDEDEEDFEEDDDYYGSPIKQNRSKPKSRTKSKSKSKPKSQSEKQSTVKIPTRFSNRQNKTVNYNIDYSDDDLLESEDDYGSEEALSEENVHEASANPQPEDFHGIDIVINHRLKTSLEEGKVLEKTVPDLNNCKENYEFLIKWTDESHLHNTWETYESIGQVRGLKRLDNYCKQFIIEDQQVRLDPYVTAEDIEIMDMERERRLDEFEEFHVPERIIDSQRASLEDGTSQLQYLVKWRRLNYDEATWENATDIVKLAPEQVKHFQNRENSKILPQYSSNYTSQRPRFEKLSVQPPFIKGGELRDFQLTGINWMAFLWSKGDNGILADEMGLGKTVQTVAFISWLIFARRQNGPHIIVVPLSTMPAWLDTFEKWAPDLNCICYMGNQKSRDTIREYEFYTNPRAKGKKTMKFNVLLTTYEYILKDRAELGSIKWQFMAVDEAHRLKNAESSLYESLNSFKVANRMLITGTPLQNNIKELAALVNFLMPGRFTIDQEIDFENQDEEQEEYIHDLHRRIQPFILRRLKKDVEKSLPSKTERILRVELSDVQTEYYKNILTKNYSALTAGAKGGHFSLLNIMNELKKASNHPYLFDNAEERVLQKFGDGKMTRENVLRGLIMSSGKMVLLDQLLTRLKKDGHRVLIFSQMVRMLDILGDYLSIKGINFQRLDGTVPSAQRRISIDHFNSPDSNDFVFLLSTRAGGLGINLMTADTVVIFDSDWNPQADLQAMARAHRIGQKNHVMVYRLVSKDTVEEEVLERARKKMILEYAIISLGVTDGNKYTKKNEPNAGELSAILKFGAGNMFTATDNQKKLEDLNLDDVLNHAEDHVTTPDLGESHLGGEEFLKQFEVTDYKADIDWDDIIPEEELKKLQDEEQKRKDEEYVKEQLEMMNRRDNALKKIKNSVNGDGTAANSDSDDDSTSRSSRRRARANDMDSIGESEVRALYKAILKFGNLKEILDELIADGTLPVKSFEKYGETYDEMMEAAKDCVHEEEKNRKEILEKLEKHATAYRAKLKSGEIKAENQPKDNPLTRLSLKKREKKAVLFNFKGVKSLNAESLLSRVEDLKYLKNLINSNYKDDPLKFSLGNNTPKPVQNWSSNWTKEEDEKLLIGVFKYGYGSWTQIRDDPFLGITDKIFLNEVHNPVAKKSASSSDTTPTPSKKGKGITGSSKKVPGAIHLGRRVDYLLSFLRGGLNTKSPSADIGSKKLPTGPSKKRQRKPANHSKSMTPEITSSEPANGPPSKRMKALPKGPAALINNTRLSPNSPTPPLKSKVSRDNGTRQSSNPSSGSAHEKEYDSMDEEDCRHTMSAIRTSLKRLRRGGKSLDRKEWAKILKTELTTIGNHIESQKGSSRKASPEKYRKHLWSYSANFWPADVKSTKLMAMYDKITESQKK

SMILES	Percent Effect [1]	Percent Effect [2]	Percent Effect [3]	Percent Effect [4]	Percent Effect (Trypanosoma cruzi)	Percent Effect [5]	Percent Effect [6]	Percent Effect (Homo sapiens)	Percent Effect [7]	Percent Effect [8]	Percent Effect [9]
Cc1nc(CN2CCCn3c(nc(Cn4ccnc4)cc3=O)C2)cs1	-3.95%	12%	7.35%	0.752%	-0.393%	1.23%	5.36%	-26.2%	-1.06%	0%	-4.76%
Cc1cc(C)n(C2CN(CC(=O)N3CCOCC3)C2)n1	-2.95%	1.27%	6.75%	3.92%	0.103%	3.66%	11.2%	-2%	10.4%	7.59%	0.125%
Cc1cccc(C(=O)NC2CCN(c3cnn(C)c3)C2=O)n1 (stereo unspecified)	-4.94%	16.2%	-3.39%	24.3%	7.33%	23.6%	9.36%	-7.64%	3.23%	13.6%	-10.2%
Cn1cccc1C(=O)Nc1cc(F)ccc1OCC1CCCO1 (stereo unspecified)	-2.17%	-2.6%	2.66%	13.6%	6.74%	2.85%	0.507%	4.16%	-5.83%	0%	-1.65%
Cc1ccc(NS(=O)(=O)CC2=NC(=O)n3cccc3C2=O)cc1	-4.7%	-4%	-2.73%	6.4%	1.97%	-3.7%	3.7%	-2.44%	-10.6%	-17.9%	-2.6%
CN(C(=O)Cc1ccc2c(c1)OCCO2)C1CCCC1	3.58%	10.5%	1.6%	-8.7%	-3.8%	-7.1%	3.55%	14.1%	3.19%	10.4%	-0.571%
Cc1nccn1C1CCCN(C(=O)c2cc(O)nc3ccccc23)C1 (stereo unspecified)	-2.57%	12.7%	-7.86%	5.85%	-1.98%	-4.18%	-4.34%	-4.23%	6.4%	13.9%	-5.76%
COCCNc1nc(C2CCCC2)nc2c1CCNCC2	-0.492%	-2.7%	-0.634%	-1.74%	4.83%	1.91%	-38.6%	-3.26%	10.1%	19.5%	-2.52%
CC(OCC(F)(F)F)C(=O)N1CCN(S(C)(=O)=O)CC1 (stereo unspecified)	-3.82%	8.22%	1.32%	-5.16%	-3.92%	1.36%	9.05%	17.4%	6.45%	15%	-6.7%
Cc1cc(C[C@@H]2CCC[C@H]2NCc2ccccc2C(F)(F)F)on1	-4.94%	1.35%	8.14%	-0.325%	0%	2.55%	6.4%	13.5%	2.15%	9.09%	-10.5%
COc1ccc(CN2CCCC2Cn2nc(C)nc2C)cc1F (stereo unspecified)	-3.83%	6.33%	4.88%	0.831%	-0.718%	2.8%	8.58%	3.7%	5.21%	7.59%	-16.6%
COc1ccc(CN(Cc2cncn2C)CC2CCCO2)cc1OC (stereo unspecified)	-3.49%	12.2%	11.9%	0.383%	-2.37%	3.94%	9.52%	-8.46%	5.38%	11.7%	-15%
CC1=Nc2c(c(=O)[nH]n2C(C)C)C(c2cccs2)S1 (stereo unspecified)	-7.07%	-1.33%	2.48%	1.91%	0.197%	-3.7%	9.8%	11.9%	19.1%	25.6%	-2.82%
CNC(=O)c1ccc(CN2CCC(N(C)Cc3noc(C)n3)C2)cc1 (stereo unspecified)	-2.92%	18.2%	-3.53%	-3.54%	-2.25%	4.42%	15.9%	22.1%	-1.91%	14.1%	-19.2%
Cc1nn(C)c(N(C)C)c1CNCc1cccc(OCCN(C)C)c1	-0.484%	15.8%	-1.72%	5.4%	-8.08%	-4.98%	14.4%	23.3%	-1.47%	7.32%	-6.3%
CCN1CCC(c2nc3ccc(NC(C)C)cn3n2)CC1	-3.94%	-2.7%	-138%	-3.17%	7.62%	-1.25%	4.48%	-12.5%	5.94%	11%	0.337%
